Consider eight compounds from PubChem BioAssay (NCI).

Among the test systems are NCI-H23 lung; NCI-H226 lung; NCI-H322M lung; NCI-H460 lung; HOP-92 NSCLC; NCI-H522 lung; A549/ATCC NSCLC; 786-0 renal; COLO 205 colon; DU-145 prostate; K-562 leukemia; MALME-3M melanoma; MDA-MB-231 breast; RXF 393 renal; SF-268 CNS; SF-295 CNS; SF-539 CNS; UACC-257 melanoma; M14 melanoma; HOP-62 NSCLC.
Holding throughout (assay): NCI-60 one-dose screen, 48 h (100 = growth as untreated, 0 = no growth, -100 = all killed)
Common to all, as to conditions: 10 µM unless noted

About 83,000 compounds went through this panel and 20% of them were active in at least one assay; those are over-represented in the sample as a whole.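 Method: cells in 96-well plates; compound added at one concentration; 48 h incubation; percent growth measured; values under 10 scored active.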 Unmarked numbers belong to inactive results. Activity calls are given as the source filed them.

For the compound `Nc1nc(Nc2ccc([N+](=O)[O-])cc2O)nc(C(Cl)(Cl)Cl)n1`, the growth was 80.1% with NCI-H23 lung; 90.2% in the experiment on NCI-H226 lung; 96.9% in the experiment on NCI-H322M lung; 90.2% in the experiment with NCI-H460 lung; 49.4% in the experiment with HOP-92 NSCLC; 10.9% in the experiment with NCI-H522 lung. Also, the growth with A549/ATCC NSCLC was 82.4%; in the experiment with 786-0 renal, 97.1%; in the experiment with COLO 205 colon, 107%; in the experiment on DU-145 prostate, 97.3%; with K-562 leukemia, 28.7%; in the experiment on MALME-3M melanoma, 84.9%. Besides, the growth was 86.9% in the experiment on MDA-MB-231 breast; 76.1% in the experiment with RXF 393 renal; 64.4% in the experiment on SF-268 CNS; 93.2% with SF-295 CNS; 58% in the experiment with SF-539 CNS; 85.7% in the experiment on UACC-257 melanoma. For the same compound, the growth in the experiment with M14 melanoma is 74.6%.

Consider `O=C(c1ccccc1)[C@@H](c1ccccc1)[C@]1(O)C(=O)Nc2ccccc21`, for which the growth was 95% in the experiment on NCI-H23 lung; 83.1% in the experiment with NCI-H226 lung; 87.4% in the experiment on NCI-H322M lung; 77.3% with HOP-62 NSCLC; 95% in the experiment with NCI-H460 lung; 74% in the experiment with HOP-92 NSCLC. Besides, the growth with NCI-H522 lung was 93.7%; in the experiment on A549/ATCC NSCLC, 103%; in the experiment with 786-0 renal, 97.7%; with COLO 205 colon it was 84.1%; with DU-145 prostate, 103%; in the experiment with K-562 leukemia it was 102%. The growth in the experiment with MALME-3M melanoma is 98.2%; in the experiment with MDA-MB-231 breast, 88.4%; in the experiment on RXF 393 renal, 98.6%; in the experiment on SF-268 CNS it was 84.9%; in the experiment on SF-295 CNS, 95.8%; with SF-539 CNS, 95.3%. Further, the growth in the experiment on UACC-257 melanoma was 96.8%; with M14 melanoma it was 95.5%.

In the case of `C=CN(C(=O)N1CCN(c2cc3c(cc2F)c(=O)c(C(=O)O)cn3C2CC2)CC1)c1nc(-c2ccc(C)cc2)cs1`, the growth with NCI-H226 lung is 35.4%; in the experiment with NCI-H322M lung, 20.8%; with HOP-62 NSCLC, 17.9%; with NCI-H460 lung it was 9.77% (active); in the experiment with HOP-92 NSCLC it was -10.4% (active); with NCI-H522 lung it was 5.65% (active). The growth in the experiment on A549/ATCC NSCLC is 15.7%; with 786-0 renal it was 22.8%; with COLO 205 colon, 16.7%; in the experiment with DU-145 prostate, 24.7%; in the experiment with K-562 leukemia it was 18.5%; with MALME-3M melanoma, 48.2%. The growth in the experiment with MDA-MB-231 breast is 21.5%; in the experiment on RXF 393 renal, 6.69% (active); with SF-268 CNS, 26.3%; in the experiment on SF-295 CNS, -5.02% (active); in the experiment on SF-539 CNS, 20.2%; with UACC-257 melanoma it was 54.2%. Besides, the growth in the experiment with M14 melanoma is 31.4%.

For `CC(=O)/C(Br)=C/c1ccc(Br)o1`, the growth is 85.4% in the experiment on NCI-H226 lung; 102% with NCI-H322M lung; 137% in the experiment on HOP-62 NSCLC; 105% in the experiment on NCI-H460 lung; 33.8% with HOP-92 NSCLC; 55.7% in the experiment on NCI-H522 lung. The growth is 102% in the experiment on A549/ATCC NSCLC; 5.9% (active) in the experiment on 786-0 renal; 73.8% in the experiment on COLO 205 colon; 68.5% in the experiment with DU-145 prostate; 4.61% (active) in the experiment with K-562 leukemia; 61.4% in the experiment with MALME-3M melanoma. The growth was 95.7% with MDA-MB-231 breast; -13.5% (active) with RXF 393 renal; 75% in the experiment with SF-268 CNS; 73.7% in the experiment on SF-295 CNS; 94% with SF-539 CNS; 102% with UACC-257 melanoma. Besides, the growth with M14 melanoma was 64.9%.

Take `O=C(/C=C/c1ccc(Cl)cc1)c1ccc(Nc2ccnc3cc(Cl)ccc23)cc1`: the growth in the experiment with NCI-H226 lung was 111%; in the experiment with NCI-H322M lung, 89.6%; with HOP-62 NSCLC, 72.2%; in the experiment with NCI-H460 lung it was 133%; with HOP-92 NSCLC, 15.2%; in the experiment on NCI-H522 lung, 88.3%. The growth in the experiment on A549/ATCC NSCLC was 62.7%; in the experiment with 786-0 renal, 62.8%; in the experiment on COLO 205 colon, 107%; with DU-145 prostate, 145%; in the experiment with K-562 leukemia, 27.8%; in the experiment with MALME-3M melanoma, 79.9%. In addition, the growth in the experiment on MDA-MB-231 breast was 48.4%; in the experiment on RXF 393 renal it was -41.4% (active); with SF-268 CNS, 164%; in the experiment with SF-295 CNS, 9.54% (active); with SF-539 CNS, 122%; in the experiment on UACC-257 melanoma, 93.4%. For the same compound, the growth in the experiment with M14 melanoma was 84.5%.

Consider `Cc1ccc(C23CCC(=O)N2CCc2cncn23)cc1` (configuration not stated), for which the growth with NCI-H226 lung is 96.2%; in the experiment with NCI-H322M lung, 99.3%; with HOP-62 NSCLC it was 94.8%; in the experiment on NCI-H460 lung, 110%; in the experiment with HOP-92 NSCLC it was 87.2%; with NCI-H522 lung, 87.9%. Besides, the growth in the experiment with A549/ATCC NSCLC was 96.7%; with 786-0 renal it was 108%; in the experiment on COLO 205 colon, 98.6%; in the experiment with DU-145 prostate, 105%; with K-562 leukemia it was 112%; in the experiment on MALME-3M melanoma, 109%. Also, the growth is 113% with MDA-MB-231 breast; 87% in the experiment with RXF 393 renal; 114% with SF-268 CNS; 102% in the experiment on SF-295 CNS; 101% in the experiment on SF-539 CNS; 100% in the experiment on UACC-257 melanoma. Moreover, the growth in the experiment on M14 melanoma was 101%.

Regarding `COc1cc(/C=C2\C(=O)N(CCOc3cc(O)c4c(=O)cc(-c5ccccc5)oc4c3)c3ccccc32)cc(OC)c1O`, the growth with NCI-H226 lung was 90.4%; in the experiment with NCI-H322M lung it was 90.7%; with HOP-62 NSCLC, 68.7%; with NCI-H460 lung it was 66.1%; in the experiment with HOP-92 NSCLC, 80.5%; with NCI-H522 lung, 60.1%. The growth with A549/ATCC NSCLC is 85%; in the experiment on 786-0 renal it was 75.6%; in the experiment on COLO 205 colon it was 93.3%; in the experiment with DU-145 prostate it was 94%; with K-562 leukemia, 22.6%; with MALME-3M melanoma, 77.6%. The growth with MDA-MB-231 breast is 64.2%; in the experiment with RXF 393 renal, 85.9%; in the experiment on SF-268 CNS, 70.6%; in the experiment with SF-295 CNS, 86.6%; in the experiment with SF-539 CNS, 69.9%; in the experiment with UACC-257 melanoma, 104%. The growth with M14 melanoma is 28.1%.

As to `COc1ccccc1NC(=O)n1c(=O)cc(C)c2ccc(O)cc21`, the growth in the experiment with NCI-H226 lung was 93.5%; with NCI-H322M lung it was 103%; with NCI-H460 lung it was 111%; with HOP-92 NSCLC it was 88.9%; with NCI-H522 lung, 96.2%; in the experiment on A549/ATCC NSCLC, 105%. Besides, the growth in the experiment on 786-0 renal is 115%; in the experiment on COLO 205 colon, 110%; with DU-145 prostate it was 113%; in the experiment with K-562 leukemia, 117%; in the experiment with MALME-3M melanoma, 106%; in the experiment on MDA-MB-231 breast it was 106%. For the same compound, the growth is 94.8% in the experiment with RXF 393 renal; 106% with SF-268 CNS; 101% with SF-295 CNS; 106% with SF-539 CNS; 111% in the experiment with UACC-257 melanoma; 113% in the experiment on M14 melanoma.
